Hit rate of the full screen: of about 2,300 compounds, about 1,000 (43%) were called active. How the calls were made is not given here. The set was probably picked from earlier hits. The list shows a part of the results. Measured potencies and affinities stand elsewhere.
assay: PhoP regulon inhibitor project modified counter assay, GFP fluorescence readout, dose response (AID 1985); conditions: S. Typhi, 4 h; series mostly up to 150 µM; inhibition: at the top concentration

For COc1ccccc1CNC(=O)Cn1c(=O)oc2cc(S(=O)(=O)N3CCCC3)ccc21, which “inhibition” value is on record?
The value was 12.1% (inactive).

With CCCCN1/C(=C/c2cccc[n+]2C)Sc2cc(NC(C)=O)ccc21 as the compound, how does the “inhibition” value read?
The value was 5.75% (inactive).

With CCCCc1cc(=O)oc2cc(C)c(CN3CCCC3)c(O)c12 as the compound, how does the “inhibition” value read?
Its value is 20.6% (inactive).

For O=C(NC(O)C(=O)c1ccccc1)c1ccc(F)cc1 (stereo not drawn), which “inhibition” value is on record?
Its value is -23.6% (inactive).

For COc1ccccc1/C=C/C(=O)Nc1cccc(C(C)=O)c1, which “inhibition” value is on record?
Its value is 24.2% (inactive).

With O=C(/C=C/c1ccc(Cl)cc1Cl)NCc1ccncc1 as the compound, how does the “inhibition” value read?
The value was 16.7% (inactive).

For Cc1ccc(N2C(N)=C(C#N)C(c3cccnc3)C3=C2CC(C)(C)CC3=O)cc1 (stereo not drawn), which “inhibition” value is on record?
Its value is -21.1% (inactive).

Which “inhibition” value does the source give for CCOc1cc(CNC(C)(C)CO)cc(Br)c1OCc1ccc(Cl)cc1Cl here?
Its value is 32.3% (inactive).

Which “inhibition” value does the source give for OCCCCNCc1ccc(OCc2ccccc2Cl)cc1 here?
The value was 23.7% (inactive).

Which “inhibition” value does the source give for COc1cc(CNC2CCCC2)cc(Cl)c1OCc1ccccc1Cl here?
Its value is -28.1% (inactive).

With CCOC(=O)c1c(C)[nH]c(C(=O)CN2C(=O)NC(C)(c3ccc4ccccc4c3)C2=O)c1C (stereo not drawn) as the compound, how does the “inhibition” value read?
Its value is -6.21% (inactive).

For Cc1cc(=O)oc2ccc(OCC(=O)N3CCC(C)CC3)cc12, which “inhibition” value is on record?
Its value is 14.8% (inactive).

Which “inhibition” value does the source give for O=C(O)COc1ccc(F)cc1Br here?
The value was 3.92% (inactive).

For O=C(COc1ccc(Cl)cc1)N1CCN(C2CCCC2)CC1, which “inhibition” value is on record?
The value was -26.3% (inactive).

For CC1CC1C(=O)Nc1nc2ccc(S(C)(=O)=O)cc2s1 (stereo not drawn), which “inhibition” value is on record?
Its value is 6.02% (inactive).

For CCOC(=O)Cc1csc(NC(=O)c2ccc(S(=O)(=O)N3CCCC3)cc2)n1, which “inhibition” value is on record?
Its value is -6.85% (inactive).

With Cc1ccc(-c2nc(C(=O)NCCCN(C)C)cc3c2[nH]c2ccccc23)cc1 as the compound, how does the “inhibition” value read?
Its value is 15.2% (inactive).

Which “inhibition” value does the source give for O=C(Cn1cnc2cc([N+](=O)[O-])ccc2c1=O)Nc1ccccc1Cl here?
Its value is 4.55% (inactive).

With O=C(Nc1nccs1)c1ccc(Cl)cc1[N+](=O)[O-] as the compound, how does the “inhibition” value read?
Its value is 2.12% (inactive).

With O=C(NCCCN1CCOCC1)C(C(=O)c1ccccc1)n1ccccc1=O (stereo not drawn) as the compound, how does the “inhibition” value read?
The value was 25.3% (inactive).

With CCCCNC(=S)Nc1ccc([N+](=O)[O-])cc1 as the compound, how does the “inhibition” value read?
Its value is 37.9% (inactive).

Which “inhibition” value does the source give for COc1cc(CNc2ccc(N3CCN(C(C)=O)CC3)cc2)ccc1OCc1ccccc1 here?
The value was -2.24% (inactive).

For COc1cc(CNCCc2c[nH]c3ccccc23)ccc1OCc1ccccc1F, which “inhibition” value is on record?
Its value is 8.11% (inactive).

With COc1ccc(CNCCc2c[nH]c3ccccc23)c(OC)c1C as the compound, how does the “inhibition” value read?
Its value is 0.46% (inactive).

With O=C(Cn1c(C(F)(F)F)nc2ccccc21)NCCCN1CCOCC1 as the compound, how does the “inhibition” value read?
The value was -22.6% (inactive).

Which “inhibition” value does the source give for Cc1ccc(S(=O)(=O)N(Cc2n[nH]c(=S)n2-c2ccccc2)c2ccccc2)cc1 here?
Its value is -23% (inactive).

With COc1ccccc1OCc1nnc(SCC(=O)NCc2ccco2)n1Cc1ccco1 as the compound, how does the “inhibition” value read?
Its value is -24.1% (inactive).

Which “inhibition” value does the source give for O=C(Nc1ccc(Br)cc1)N1CCCCC1 here?
The value was 22.6% (inactive).

For O=C(Cn1nc(Cl)nc1Cl)c1ccc([N+](=O)[O-])cc1, which “inhibition” value is on record?
Its value is 27.9% (inactive).

With COc1ccc(C(=O)NNS(=O)(=O)c2ccccc2)cc1OC as the compound, how does the “inhibition” value read?
The value was -24% (inactive).

With CCn1c(CNC(=O)c2ccc(OC)cc2)nnc1SC as the compound, how does the “inhibition” value read?
Its value is 1.63% (inactive).

With CN(C)S(=O)(=O)c1cccc(NC(=O)c2cnccn2)c1 as the compound, how does the “inhibition” value read?
The value was 10.4% (inactive).

Which “inhibition” value does the source give for COc1cc(C(=O)NC(=S)Nc2cccc3nc(C)ccc23)cc(OC)c1OC here?
Its value is -5.39% (inactive).

From PubChem BioAssay AID1985 (Southern Research Specialized Biocontainment Screening …, 2009)
